Laboratory results taken from PubChem BioAssay AID1159580 (chemical genetic matrix, 2015).
Values joined by “and” are separate entries in the source; they are usually repeats but may differ in a detail not shown here. Equal values may be shown once. Out of some 5,500 compounds screened, about 2,000 (36%) were called active. Not shown: some 18% with an inconclusive outcome. No stated cut-off is given here; in the data, active means normalized growth mostly below about 0.91 (no sharp cut-off); inconclusive means no clear call, values can overlap the other calls; inactive means mostly above about 0.92. This is one part of the list.

Assay: chemical genetic growth profiling, strain panel (AID 1159580);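 further: tested at 20 µM; growth read once vehicle control cultures reached saturation at 30 °C; 1 = growth at the plate median or of vehicle wells; lower values mean less growth of the strain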
Conditions: S. cerevisiae deletion strains, growth OD

Measured: normalized growth

Cn1c(=O)c2c(ncn2CC(O)CO)n(C)c1=O (configuration not stated)
inactive: locus YAL013W, strain DEP1, hits give low values 1.01 | locus YAL021C, strain ccr4, hits give low values 0.97 | locus YAL026C, strain drs2, hits give low values 0.967 | locus YAL030W, strain snc1, hits give low values 0.989 | locus YBL061C, strain skt5, hits give low values 0.992 | locus YBR009C, strain hhf1, hits give low values 0.982 | locus YBR021W, strain FUR4, hits give low values 1.03 | locus YBR023C, strain chs3, hits give low values 1 | locus YBR171W, strain sec66, hits give low values 0.978 | locus YBR229C, strain ROT2, hits give low values 1.01 | locus YBR231C, strain swc5, hits give low values 1 | locus YBR279W, strain paf1, hits give low values 0.972 | locus YCL011C, strain gbp2, hits give low values 0.99 | locus YCL016C, strain dcc1, hits give low values 1.01 | locus YCL029C, strain bik1, hits give low values 0.96 | locus YCL061C, strain MRC1, hits give low values 1 | locus YCL069W, strain vba3, hits give low values 0.953 | locus YCR088W, strain abp1, hits give low values 0.989 | locus YDL005C, strain med2, hits give low values 0.972 | locus YDL035C, strain GPR1, hits give low values 1.05 | locus YDL040C, strain nat1, hits give low values 0.986 | locus YDL074C, strain BRE1, hits give low values 1.02 | locus YDL101C, strain DUN1, hits give low values 0.995 | locus YDL185W, strain tfp1, hits give low values 0.954 | locus YDL192W, strain arf1, hits give low values 0.972 | locus YDR001C, strain nth1, hits give low values 0.97 | locus YDR069C, strain doa4, hits give low values 0.958 | locus YDR101C, strain arx1, hits give low values 1.01 | locus YDR137W, strain rgp1, hits give low values 0.986 | locus YDR159W, strain sac3, hits give low values 0.942 | locus YDR162C, strain NBP2, hits give low values 1.02 | locus YDR195W, strain ref2 0.951 | locus YDR297W, strain sur2, hits give low values 0.991 | locus YDR318W, strain mcm21, hits give low values 0.977 | locus YDR334W, strain swr1, hits give low values 0.973 | locus YDR335W, strain msn5, hits give low values 0.981 | locus YDR388W, hits give low values 0.988 | locus YDR392W, strain spt3, hits give low values 0.939 | locus YDR502C, strain sam2, hits give low values 0.984 | locus YEL003W, strain gim4, hits give low values 0.981 | locus YEL037C, strain rad23, hits give low values 0.972 | locus YEL061C, strain CIN8 (second series), hits give low values 0.97 | locus YEL061C, strain CIN8, hits give low values 0.997 | locus YER015W, strain faa2, hits give low values 0.993 | locus YER016W, strain bim1, hits give low values 0.951 | locus YER110C, hits give low values 0.943 | locus YER111C, strain swi4, hits give low values 0.988 | locus YER155C, strain BEM2 (second series), hits give low values 0.953 | locus YER155C, strain BEM2, hits give low values 1 | locus YER167W, strain BCK2, hits give low values 0.996 | locus YFR010W, strain ubp6, hits give low values 0.967 | locus YGL078C, strain dbp3, hits give low values 0.978 | locus YGL086W, strain mad1, hits give low values 1.01 | locus YGL167C, strain pmr1, hits give low values 0.989 | locus YGL173C, strain kem1, hits give low values 0.97 | locus YGL227W, strain vid30, hits give low values 0.987 | locus YGL240W, strain doc1, hits give low values 0.973 | locus YGL248W, strain PDE1, hits give low values 0.995 | locus YGL253W, strain hxk2, hits give low values 0.972 | locus YGR078C, strain PAC10, hits give low values 1.01 | locus YGR135W, strain pre9, hits give low values 0.954 | locus YGR252W, strain gcn5, hits give low values 0.987 | locus YHR013C, strain ard1, hits give low values 0.975 | locus YHR027C, strain rpn1, hits give low values 0.981 | locus YHR030C, strain SLT2, hits give low values 1 and 1.02 | locus YHR079C, strain IRE1 (second series), hits give low values 0.968 | locus YHR079C, strain IRE1, hits give low values 1.08 | locus YHR094C, strain hxt1, hits give low values 0.984 | locus YHR129C, strain ARP1, hits give low values 1.01 | locus YHR142W, strain chs7, hits give low values 0.992 | locus YHR200W, strain rpn10, hits give low values 0.97 | locus YIL066C, strain RNR3, hits give low values 1.01 | locus YIL073C, strain SPO22, hits give low values 0.908 | locus YIL125W, strain kgd1, hits give low values 0.992 | locus YIR030C, strain dcg1, hits give low values 0.949 | locus YJL092W, strain hpr5, hits give low values 0.998 | locus YJL095W, strain BCK1 (second series), hits give low values 0.989 | locus YJL095W, strain BCK1, hits give low values 0.982 and 1.02 | locus YJL115W, strain asf1, hits give low values 0.979 | locus YJL129C, strain trk1, hits give low values 0.994 | locus YJL134W, strain LCB3, hits give low values 1 | locus YJL154C, strain vps35, hits give low values 0.972 | locus YJL164C, strain tpk1, hits give low values 0.998 | locus YJL166W, strain qcr8, hits give low values 1.04 | locus YJL168C, strain set2, hits give low values 0.98 | locus YJL187C, strain SWE1 (second series), hits give low values 0.988 | locus YJL187C, strain SWE1, hits give low values 0.981 | locus YJR043C, strain POL32, hits give low values 1.06 | locus YJR066W, strain TOR1, hits give low values 0.952 | locus YKL009W, strain mrt4, hits give low values 0.979 | locus YKL068W, hits give low values 0.982 | locus YKL085W, strain MDH1 (second series), hits give low values 1.01 | locus YKL085W, strain MDH1, hits give low values 1.01 | locus YKL160W, strain elf1, hits give low values 1.06 | locus YKR001C, strain vps1, hits give low values 0.975 | locus YKR026C, strain gcn3, hits give low values 0.974 | locus YKR091W, strain srl3, hits give low values 0.994 | locus YLL001W, strain dnm1, hits give low values 1.03 | locus YLL026W, hits give low values 0.987 | locus YLL041C, strain sdh2, hits give low values 0.979 | locus YLR027C, strain aat2, hits give low values 0.973 | locus YLR039C, strain RIC1, hits give low values 1.01 | locus YLR058C, strain SHM2, hits give low values 0.996 | locus YLR102C, strain apc9, hits give low values 0.975 | locus YLR113W, strain HOG1, hits give low values 1.06 | locus YLR221C, strain rsa3, hits give low values 1.03 | locus YLR258W, strain gsy2, hits give low values 0.985 | locus YLR262C, strain YPT6 (second series), hits give low values 0.991 | locus YLR262C, strain YPT6, hits give low values 0.939 | locus YLR268W, strain sec22, hits give low values 0.966 | locus YLR320W, strain mms22, hits give low values 1.04 | locus YLR330W, strain CHS5, hits give low values 0.999 | locus YLR342W, strain FKS1 (second series), hits give low values 1.08 | locus YLR342W, strain FKS1, hits give low values 0.983 | locus YLR357W, strain rsc2, hits give low values 0.989 | locus YLR370C, strain arc18, hits give low values 0.981 | locus YLR371W, strain rom2, hits give low values 0.963 | locus YLR384C, strain iki3, hits give low values 0.98 | locus YLR418C, strain cdc73, hits give low values 0.996 | locus YML016C, strain PPZ1, hits give low values 1.01 | locus YML032C, strain rad52, hits give low values 0.988 | locus YML120C, strain ndi1, hits give low values 1.01 | locus YML124C, strain tub3, hits give low values 0.988 | locus YMR058W, strain fet3, hits give low values 0.981 | locus YMR078C, strain ctf18, hits give low values 0.966 | locus YMR125W, strain sto1, hits give low values 0.979 | locus YMR129W, hits give low values 0.966 | locus YMR205C, strain PFK2, hits give low values 1.04 | locus YMR223W, strain ubp8, hits give low values 0.973 | locus YMR231W, strain pep5, hits give low values 0.97 | locus YMR307W, strain GAS1, hits give low values 1.05 | locus YNL067W, strain RPL9B, hits give low values 0.97 | locus YNL071W, strain lat1, hits give low values 0.975 | locus YNL128W, strain TEP1, hits give low values 0.969 | locus YNL153C, strain GIM3, hits give low values 1 | locus YNL183C, strain NPR1, hits give low values 0.987 | locus YNL209W, strain ssb2, hits give low values 0.995 | locus YNL233W, strain BNI4, hits give low values 1.01 | locus YNL248C, strain rpa49, hits give low values 0.978 | locus YNL250W, strain rad50, hits give low values 0.974 | locus YNL271C, strain bni1, hits give low values 0.973 | locus YNL298W, strain CLA4, hits give low values 0.969 | locus YNL307C, strain MCK1, hits give low values 0.983 | locus YNL322C, strain KRE1 (second series), hits give low values 0.983 | locus YNL322C, strain KRE1, hits give low values 0.998 | locus YNR049C, strain mso1, hits give low values 0.988 | locus YNR052C, strain pop2, hits give low values 0.969 | locus YOL006C, strain TOP1, hits give low values 0.966 | locus YOL012C, strain htz1 0.82 | locus YOL147C, strain pex11, hits give low values 0.974 | locus YOR001W, strain rrp6, hits give low values 0.93 | locus YOR061W, strain CKA2, hits give low values 1 | locus YOR069W, strain VPS5, hits give low values 1.01 | locus YOR070C, strain gyp1, hits give low values 0.989 | locus YOR080W, strain dia2, hits give low values 0.984 | locus YOR083W, strain WHI5, hits give low values 1.07 | locus YOR106W, strain vam3, hits give low values 1.02 | locus YOR136W, strain idh2, hits give low values 0.976 | locus YOR144C, strain elg1, hits give low values 0.98 | locus YOR184W, strain ser1, hits give low values 0.957 | locus YOR231W, strain MKK1, hits give low values 1.03 | locus YOR265W, strain rbl2, hits give low values 0.986 | locus YOR270C, strain vph1, hits give low values 0.982 | locus YOR290C, strain snf2, hits give low values 0.954 | locus YOR316C, strain cot1, hits give low values 0.959 | locus YPL051W, strain arl3, hits give low values 0.991 | locus YPL055C, strain LGE1, hits give low values 1.01 | locus YPL078C, strain atp4, hits give low values 1.03 | locus YPL106C, strain sse1, hits give low values 1 | locus YPL240C, strain hsp82, hits give low values 0.97 | locus YPL241C, strain CIN2, hits give low values 1 | locus YPL256C, strain CLN2, hits give low values 1.02 | locus YPR119W, strain clb2, hits give low values 0.967 | locus YPR141C, strain kar3, hits give low values 0.95 | locus YPR163C, strain tif3, hits give low values 0.98 | locus YPR167C, strain met16, hits give low values 0.968 | strain wtn01, hits give low values 0.997
